Shiga inhibitor: A qHTS for Small Molecule Inhibitors of Shiga Toxin. AID 2315, 2010. inhibition, % at 38.7 µM. Vero cells, Shiga toxin protein synthesis inhibition reporter. 290,000 compounds, 9.2% hits; in the data active = inhibition mostly above about 28%, no sharp cut-off; inactive = mostly below about 43%
Cycloheximide cs: Cycloheximide Counterscreen for Small Molecule Inhibitors of Shiga Toxin. cell reporter, cycloheximide protein synthesis inhibition counterscreen. max response, %. 300,000 compounds, 12% hits. AID 2314, 2010; in the data active = max response mostly above about 13%, no sharp cut-off; inactive = mostly below about 14%; note: read at 38.3 µM for the half of the compounds with a filed dose
HCV inhibitor: qHTS Assay for Inhibitors of Hepatitis C Virus (HCV) | Huh7.5.1 HCVcc-Cre infection, luciferase reporter, 44 h | Potency, µM (series often up to 41.8 µM), usual class: inhibitors | 340,000 compounds, 3.4% hits | AID 651820, 2012; active = well fitted inhibition curve with a large enough effect; inconclusive = small, poorly fitted or top-dose-only effect, or another doubt; inactive = no such curve, though single readings can be large or run the other way
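Antiviral activity was scored by luciferase reporter output from cells infected with HCVcc-Cre (~0.5 moi) in presence of compound, 44 h infection period, cells seeded 1,000/well 4 h prior.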
FMDV inh: High Throughput Screening for Foot and Mouth Disease Virus Antivirals. FMDV antiviral cell-based qHTS. Potency, µM (top dose mostly 57.9 µM), most hits filed as inhibitors. 410,000 compounds, 1.2% hits. AID 1159524, 2015; calls by dose curve; tested in HEK293T cells; note: read-out not given here; nearly all actives have a fitted effect of over 45% in size
MARV entry inh: qHTS for inhibitors of binding or entry into cells for Marburg Virus. Marburg virus pseudotyped entry inhibition, cell reporter. Potency, µM (series often up to 37.8 µM), actives largely listed as inhibitors. 300,000 compounds, 1.8% hits. AID 540276, 2011; calls by dose curve; tested in HEK293 cells
Lassa entry inh: qHTS for Inhibitors of binding or entry into cells for Lassa Virus. 300,000 compounds, 1.2% hits. AID 540256, 2011. Lassa virus pseudotype entry inhibition, cell reporter. Potency, µM (highest dose often 37.9 µM), most hits filed as inhibitors; calls by dose curve; tested in HEK293 cells; note: nearly all actives have a fitted effect of over 50% in size
Numbers stand for hits. This is a sample that favours compounds with a hit; in the whole collection about 13% have one here.

How did Cc1nnsc1C(=O)N1CCCC(C)(C(=O)NS(=O)(=O)C2CC2)C1 (centres undefined) do in these assays?
FMDV inh: inactive

What do the screens show for `COc1ccc(CNC(=O)C(=O)NCC2OCCN2S(=O)(=O)c2ccc(C)cc2)cc1` (centres undefined)?
Shiga inhibitor: inactive; Cycloheximide cs: inactive; FMDV inh: inactive; MARV entry inh: inconclusive; Lassa entry inh: inactive

Results for COC(=O)c1c(NC(=O)/C(C#N)=C/c2ccc(OC)cc2)sc2c1CCC2 ?
FMDV inh: inactive; Lassa entry inh: inactive

What do the screens show for `CCCCn1cnc2c(SCc3ccccc3Cl)nc(N)nc21`?
HCV inhibitor: inconclusive; FMDV inh: inactive; MARV entry inh: inconclusive; Lassa entry inh: inactive

Results for CCNc1nnc(SCC(=O)c2cc(C)n(C3CC3)c2C)s1 ?
HCV inhibitor: inconclusive; FMDV inh: inactive; MARV entry inh: inactive; Lassa entry inh: inconclusive

Results for COCCNC(=O)CSc1ccccc1C(=O)NC1CCSc2ccccc21 (centres undefined) ?
Shiga inhibitor: inactive; Cycloheximide cs: inactive; HCV inhibitor: inactive; FMDV inh: inactive; MARV entry inh: inactive; Lassa entry inh: inconclusive

How did CCCC(=O)Nc1nc(C(=O)OCC)cs1 do in these assays?
Shiga inhibitor: inactive; Cycloheximide cs: 18; HCV inhibitor: inactive; MARV entry inh: inactive; Lassa entry inh: inactive

What do the screens show for `Cc1cccc(NC(=O)c2ccc(Cl)nc2)n1`?
Shiga inhibitor: inactive; Cycloheximide cs: inactive; HCV inhibitor: inactive; FMDV inh: inactive; MARV entry inh: inactive; Lassa entry inh: inactive

Results for COC(=O)c1sc(-c2ccccc2)cc1NC(=O)Nc1ccc(Cl)cc1 ?
FMDV inh: inactive; MARV entry inh: inactive; Lassa entry inh: inconclusive

How did COC(=O)c1ccc(C2CC(=O)Nc3cc(OC)c(OC)c(OC)c32)cc1 (centres undefined) do in these assays?
Shiga inhibitor: inactive; Cycloheximide cs: inactive; HCV inhibitor: inactive; FMDV inh: inactive; MARV entry inh: inactive; Lassa entry inh: inactive

What do the screens show for `COc1ccc(C(=O)Sc2ccc(C)cc2)cc1OC`?
Shiga inhibitor: 77.4; Cycloheximide cs: 34.1; HCV inhibitor: inactive; FMDV inh: inactive; MARV entry inh: inactive; Lassa entry inh: inactive

What do the screens show for `COc1ccccc1C(=O)NCCn1cc(SCC(=O)Nc2cc(C)on2)c2ccccc21`?
Shiga inhibitor: inactive; Cycloheximide cs: inactive; HCV inhibitor: 31.6µM; FMDV inh: inactive; MARV entry inh: inactive; Lassa entry inh: inconclusive

What do the screens show for `Cc1ccccc1NC(=O)Cc1c(O)c2ccccc2[nH]c1=O`?
Shiga inhibitor: inactive; Cycloheximide cs: inactive; HCV inhibitor: inactive; MARV entry inh: inactive; Lassa entry inh: inactive

How did Cc1cc(N2CCN(c3nc(-c4ccc([N+](=O)[O-])cc4)cs3)CC2)c2ccccc2n1 do in these assays?
Shiga inhibitor: inactive; Cycloheximide cs: inactive; HCV inhibitor: 6.31µM; FMDV inh: inconclusive; MARV entry inh: 11.2µM; Lassa entry inh: inconclusive

How did COc1ccccc1C(=O)COC(=O)COc1cccc2c1OC(C)(C)C2 do in these assays?
Shiga inhibitor: 84.8; Cycloheximide cs: 52.2; FMDV inh: inactive; MARV entry inh: inactive; Lassa entry inh: inactive

What do the screens show for `CCN1C(=O)/C(=C2\C=Cc3cc(C)ccc3N2CC)OC1=S`?
Shiga inhibitor: inactive; Cycloheximide cs: inactive; HCV inhibitor: inactive; FMDV inh: inactive; MARV entry inh: inactive; Lassa entry inh: inactive

Results for O=C(Nc1ccc(F)cc1)Nc1ccccc1F ?
Shiga inhibitor: 108.6; Cycloheximide cs: 65.2; HCV inhibitor: inactive; FMDV inh: inactive; MARV entry inh: inconclusive; Lassa entry inh: inactive

How did COCCN(C(=O)c1ccccc1F)c1nnc(-c2ccc(OC)cc2)s1 do in these assays?
Shiga inhibitor: 45.9; Cycloheximide cs: 32.1; HCV inhibitor: inactive; FMDV inh: inactive

How did CC(=O)Nc1ccc(NC(=O)c2cc3sccc3n2Cc2ccc(Cl)cc2)cc1 do in these assays?
FMDV inh: inactive; MARV entry inh: inactive; Lassa entry inh: inconclusive

Results for Cc1ccc(CC2C(=O)N(c3ccc(C)cc3)C(=O)C2C)cc1 (centres undefined) ?
Shiga inhibitor: 80.2; Cycloheximide cs: 47.4; HCV inhibitor: inactive; FMDV inh: inactive; MARV entry inh: inactive; Lassa entry inh: inactive

Compound activity (PubChem BioAssay)
